We go through 38 compounds from PubChem BioAssay (NCATS).

Each structure is given as a SMILES string. Inconclusive results are not listed. A call without a number means that no potency is given here. A number with no mark means an inactive call. Active and inactive are the calls of the source. Calls come from the whole dose curve.

The nature of one assay: Primary qHTS for inhibitors of SARS-S pseudo-typed particle cell entry (AID 1479145). Note: nearly all actives have a fitted effect of over 45% in size. The conditions noted are these: SARS-S pseudotyped particle cell entry, luciferase reporter; series mostly up to 57.1 µM. Background: In qHTS, concentration-response curves come from the screen itself.
For `CC(CCc1ccccc1)NCC(O)c1ccc(O)c(C(N)=O)c1` (stereo not drawn), the Potency result is “inactive”.
The same measure, in the same setting: in the case of `N#Cc1ccc(C(c2ccc(C#N)cc2)n2cncn2)cc1` it was “inactive”.
On to `COC(=O)C(c1ccccc1)C1CCCCN1` (stereo not drawn), for which the Potency entry is “inactive”.
In the case of `C#CCN[C@@H]1CCc2ccccc21`, the Potency entry was “inactive”.
Turning to `CC(C(=O)O)c1ccc(/C=C2\CCCCC2=O)cc1` (stereo not drawn), the Potency entry is “inactive”.
For `O=P(O)(O)C(Sc1ccc(Cl)cc1)P(=O)(O)O`, the activity change, negative = inhibition was -6.9% [at 0.573 µM].
As for `CCCC(O)C(CC)CO` (stereo not drawn), the Potency result was “inactive”.
The same measure, in the same setting: under `CCCCOC(=O)c1ccc(N)cc1` stands “inactive”; under `Cc1c(C(C)C)c(=O)n(-c2ccccc2)n1C`, “inactive”.
Same read-out and setting: in the case of `CCCCCCCCCCC[C@@H](C[C@@H]1OC(=O)[C@H]1CCCCCC)OC(=O)[C@H](CC(C)C)NC=O` it was “inactive”; in that of `CCCCCCCCCCCCCCCCCCO`, “inactive”; in that of `CC(C)(CO)[C@@H](O)C(=O)NCCCO`, “inactive”.
As to `CN[C@@H]1[C@@H](O)[C@@H](O[C@@H]2[C@H](O)[C@H](O[C@H]3OC(CN)=CC[C@H]3N)[C@@H](N)C[C@H]2N)OCC1(C)O` (stereo partly drawn), the Potency result was “inactive”.
For the compound `CCN(CC)C(=O)/C(C#N)=C/c1cc(O)c(O)c([N+](=O)[O-])c1`, the Potency entry was “inactive”.
As to `COc1ccc(C(=O)CC(=O)c2ccc(C(C)(C)C)cc2)cc1`, the Potency entry is “inactive”.
The same measure, in the same setting: under `CCCCCC[C@@H](CCC)C(=O)O` stands “inactive”; under `NC(=O)c1ncn([C@@H]2O[C@H](CO)[C@@H](O)[C@H]2O)c1O`, “inactive”.
Regarding `CCn1cc(C(=O)O)c(=O)c2cnc(N3CCCC3)nc21`, the activity change, negative = inhibition is -4.52% [at 11.4 µM].
Turning to `O=C(N[C@H](CO)[C@H](O)c1ccc([N+](=O)[O-])cc1)C(Cl)Cl`, the Potency result was “inactive”.
Consider `CC(=O)c1ccc(S(=O)(=O)NC(=O)NC2CCCCC2)cc1`, for which the Potency result is “inactive”.
Same read-out and setting: in the case of `CC(=O)N=c1sc(S(N)(=O)=O)nn1C` it was “inactive”.
For `O=C(O)c1cccnc1`, the Potency entry was “inactive”.
Consider `O=C(O)Cc1cccc(-c2cc(CCCCCCc3ccc(O[C@H]4O[C@H](CO)[C@@H](O)[C@H](O)[C@@H]4O)c(-c4cccc(CC(=O)O)c4)c3)ccc2O[C@H]2O[C@H](CO)[C@@H](O)[C@H](O)[C@@H]2O)c1`, for which the activity change, negative = inhibition was -22.9% [at 0.573 µM].
As for `Cn1nnc2c(C(N)=O)ncn2c1=O`, the Potency result was “inactive”.
With `CN1CCN(CC(=O)N2c3ccccc3C(=O)Nc3cccnc32)CC1`, the activity change, negative = inhibition was -4.78% [at 5.34 µM].

A short description of the next assay: Primary qHTS for Huh7 cytotoxicity: counterscreen for inhibitors of MERS-S pseudotyped particle cell entry (AID 1479147). The conditions noted are these: cell viability read-out; series mostly up to 57.1 µM.
On to `CCCc1nc(C(C)(C)O)c(C(=O)OCc2oc(=O)oc2C)n1Cc1ccc(-c2ccccc2-c2nn[nH]n2)cc1`, for which the Potency entry is “inactive”.
The same measure, in the same setting: in the case of `N[C@@H](CCC(=O)N[C@@H](CS)C(=O)NCC(=O)O)C(=O)O` it was “inactive”.
On to `CCCCCCCCCCCCCCCCCC(=O)OCC(O)CO` (stereo not drawn), for which the Potency entry is “inactive”.
On the same count and under the same terms, in the case of `O=C(COCCOCCOCC(=O)Nc1c(I)cc(I)c(C(=O)O)c1I)Nc1c(I)cc(I)c(C(=O)O)c1I` it was “inactive”.
The same measure, in the same setting: in the case of `O=C(O)c1cc(=O)c2c(OCC(O)COc3cccc4oc(C(=O)O)cc(=O)c34)cccc2o1` it was “inactive”; in that of `CCCCCCCCCCCCCCCC(=O)OCCC1CCN(CCCN2c3ccccc3Sc3ccc(S(=O)(=O)N(C)C)cc32)CC1`, “inactive”.
The same measure, in the same setting: under `CN1C[C@H](C(=O)N[C@]2(C)O[C@@]3(O)[C@@H]4CCCN4C(=O)[C@H](Cc4ccccc4)N3C2=O)C=C2c3cccc4[nH]cc(c34)C[C@H]21` stands “inactive”; under `CN1[C@@H]2CC(OC(=O)[C@H](CO)c3ccccc3)C[C@H]1[C@@H]1O[C@@H]12` (stereo partly drawn), “inactive”.
`CO[C@@]1(NC(=O)C2SC(=C(C(N)=O)C(=O)O)S2)C(=O)N2C(C(=O)O)=C(CSc3nnnn3C)CS[C@@H]21` (stereo partly drawn): the Potency entry was “inactive”.
As to `O=C(O)c1cc(N=Nc2ccc(O)c(C(=O)O)c2)ccc1O`, the Potency entry was “inactive”.
`Cc1cccc(C)c1OCC(=O)N[C@@H](Cc1ccccc1)[C@@H](O)C[C@H](Cc1ccccc1)NC(=O)[C@H](C(C)C)N1CCCNC1=O`: the Potency entry is “inactive”.
Same read-out and setting: under `CCC(=O)c1c(O)cc(O)cc1O` stands “inactive”.
Still for that read-out and setting: in the case of `CC(=O)OCC(=O)[C@@]1(O)[C@H](C)C[C@H]2[C@@H]3CCC4=CC(=O)C=C[C@]4(C)[C@@]3(F)[C@@H](O)C[C@@]21C` it was “inactive”; in that of `CC(CCc1ccccc1)NCC(O)c1ccc(O)c(C(N)=O)c1` (stereo not drawn), “inactive”.
On the same count and under the same terms, under `N#Cc1ccc(C(c2ccc(C#N)cc2)n2cncn2)cc1` stands “inactive”.
Consider `COC(=O)C(c1ccccc1)C1CCCCN1` (stereo not drawn), for which the Potency entry was “inactive”.
On the same count and under the same terms, under `C#CCN[C@@H]1CCc2ccccc21` stands “inactive”; under `CC(C(=O)O)c1ccc(/C=C2\CCCCC2=O)cc1` (stereo not drawn), “inactive”.
As to `O=P(O)(O)C(Sc1ccc(Cl)cc1)P(=O)(O)O`, the outcome was “inactive [at 0.573 µM]”.
`CCCC(O)C(CC)CO` (stereo not drawn): the Potency result was “inactive”.
In the case of `CCCCOC(=O)c1ccc(N)cc1`, the Potency result was “inactive”.
For the compound `Cc1c(C(C)C)c(=O)n(-c2ccccc2)n1C`, the Potency entry was “inactive”.
Consider `CCCCCCCCCCC[C@@H](C[C@@H]1OC(=O)[C@H]1CCCCCC)OC(=O)[C@H](CC(C)C)NC=O`, for which the Potency result was “inactive”.
The same measure, in the same setting: under `CCCCCCCCCCCCCCCCCCO` stands “inactive”.
The same measure, in the same setting: in the case of `CC(C)(CO)[C@@H](O)C(=O)NCCCO` it was “inactive”; in that of `CN[C@@H]1[C@@H](O)[C@@H](O[C@@H]2[C@H](O)[C@H](O[C@H]3OC(CN)=CC[C@H]3N)[C@@H](N)C[C@H]2N)OCC1(C)O` (stereo partly drawn), “inactive”; in that of `CCN(CC)C(=O)/C(C#N)=C/c1cc(O)c(O)c([N+](=O)[O-])c1`, “inactive”.
For the compound `COc1ccc(C(=O)CC(=O)c2ccc(C(C)(C)C)cc2)cc1`, the Potency result was “inactive”.
As for `CCCCCC[C@@H](CCC)C(=O)O`, the Potency result was “inactive”.
On the same count and under the same terms, under `NC(=O)c1ncn([C@@H]2O[C@H](CO)[C@@H](O)[C@H]2O)c1O` stands “inactive”.
On to `CCn1cc(C(=O)O)c(=O)c2cnc(N3CCCC3)nc21`, for which the outcome is “inactive [at 11.4 µM]”.
For the compound `O=C(N[C@H](CO)[C@H](O)c1ccc([N+](=O)[O-])cc1)C(Cl)Cl`, the Potency entry is “inactive”.
On to `CC(=O)c1ccc(S(=O)(=O)NC(=O)NC2CCCCC2)cc1`, for which the Potency result is “inactive”.
Still for that read-out and setting: under `CC(=O)N=c1sc(S(N)(=O)=O)nn1C` stands “inactive”.
On the same count and under the same terms, in the case of `O=C(O)c1cccnc1` it was “inactive”.
Regarding `O=C(O)Cc1cccc(-c2cc(CCCCCCc3ccc(O[C@H]4O[C@H](CO)[C@@H](O)[C@H](O)[C@@H]4O)c(-c4cccc(CC(=O)O)c4)c3)ccc2O[C@H]2O[C@H](CO)[C@@H](O)[C@H](O)[C@@H]2O)c1`, the outcome was “inactive [at 0.573 µM]”.
In the case of `Cn1nnc2c(C(N)=O)ncn2c1=O`, the Potency result is “inactive”.
On to `CN1CCN(CC(=O)N2c3ccccc3C(=O)Nc3cccnc32)CC1`, for which the activity change, negative = cytotoxicity was 1.37% [at 5.34 µM].
